Only some compounds are listed: those with a hit (about 2.1% of all), similar ones and a draw of the others.
GRP78 ERSR act: qHTS for Inducers of the Endoplasmic Reticulum Stress Response (ERSR) in Human Glioma: qHTS; Potency, µM, for inactives: top-dose activation, most hits filed as activators; hit rate 0.02% among 420,000; U87-MG GRP78 promoter luciferase reporter, 16 h; note: series mostly up to about 76 µM; % of control where 0% means no effect; nearly all actives have a fitted effect of over 35% in size
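Stably transfected U87-MG glioma cells carrying a GRP78-based luciferase sensor; 16 h compound incubation. Luminescence end-point read 10 min after Bright-Glo addition at room temperature.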
Mito fusion yeast: qHTS Assay for Small Molecule Inhibitors of Mitochondrial Division or Activators of Mitochondrial Fusion. Potency, µM (doses to about 46.1 µM), for inactives: top-dose growth rescue (activation), usual class: activators. hit rate 0.23% among 320,000. S. cerevisiae fusion-defective mutant growth rescue, CellTiterGlo 48 h; note: % of control where 0% means no effect; nearly all actives have a fitted effect of over 45% in size
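Compounds are tested for their ability to restore growth of mitochondrial fusion-defective yeast strains at non-permissive 37C in YPEG medium over 48 hours. Viability is quantified by luciferase luminescence.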
TDP-43 yeast inh: qHTS of TDP-43 Inhibitors | TDP-43 expressing yeast growth rescue, BacTiter-Glo, 24 h | Potency, µM (doses to about 46.1 µM), without a hit: at the highest dose growth rescue (activation), usual class: activators | AID 652104, 2013 | hit rate 1.8% among 410,000; note: % of control where 0% means no effect; nearly all actives have a fitted effect of over 50% in size
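Growth rescue of TDP-43-toxic yeast measured as ATP luminescence (BacTiter-Glo). Cells grown to mid-log in raffinose, induced in galactose at OD600=0.02, exposed to compound 24 hr at 30 deg C.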
AT treatment: qHTS Assay for Identifying a Potential Treatment of Ataxia-Telangiectasia. F2112 A-T fibroblasts, KAP-1 phosphorylation AlphaLISA; neocarzinostatin DNA damage 30 min before lysis. Potency, µM (doses to about 57.5 µM), for the others: at the top dose activation, usual class: activators. hit rate 0.19% among 320,000. AID 485349, 2010; note: % of control where 0% means no effect; nearly all actives have a fitted effect of over 45% in size
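ATM-like activity read as KAP-1 phosphorylation via AlphaLISA donor/acceptor antibody pairs after lysis and 6 hr at 25C. Cells were ATM-null patient fibroblasts (F2112, hTERT), dosed 60 min, then exposed to the DSB inducer NCS for 30 min.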
Abeta yeast res: qHTS for compounds that reverse cellular toxicity of Amyloid beta (A-beta) peptide in yeast: Primary Screen; hit rate 0.063% among 410,000; Potency, µM (top dose mostly 46.1 µM), most hits filed as activators; yeast expressing A-beta42, growth rescue, OD600, 48 h; response scale: 0% DMSO, 100% iron-clioquinol control; note: nearly all actives have a fitted effect of over 55% in size
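Yeast growth medium received pinned compounds, then yeast cells expressing toxic A-beta were added; plates incubated at 30 C for 48 hr. Growth read as absorbance at 600 nm, normalized to DMSO and equimolar FeCl3 plus clioquinol controls.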
aSyn yeast inh: qHTS of alpha-syn Inhibitors; hit rate 0.14% among 370,000; Potency, µM (highest dose often 46.1 µM), inactives show at the highest dose growth rescue (activation), hits mostly activators; Yeast expressing alpha-synuclein, growth rescue, BacTiter-Glo, 24 h; note: % of control where 0% means no effect; nearly all actives have a fitted effect of over 65% in size
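Readout is rescue of growth in alpha-synuclein-expressing yeast, so inhibitors of toxicity appear as activators. Growth after 24 hr at 30 deg C in galactose medium is quantified by luminescence.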
* hit, by the source's call; [ ] = another dose, or the depositor's remark. Calls come from the whole dose curve; as a rule, active = well fitted curve in the direction sought with a large enough effect; inconclusive = small, poorly fitted or top-dose-only effect, or another doubt; inactive = no such curve, though single readings can be large; an effect the other way counts as inactive or inconclusive. Potency is the fitted concentration of half-maximal effect.

Results for S=C(c1ccc(-c2cc(Cl)ccc2Cl)o1)N1CCOCC1 ?
GRP78 ERSR act: -5%; Mito fusion yeast: 8%; TDP-43 yeast inh: 13µM*; AT treatment: 1%; Abeta yeast res: inactive; aSyn yeast inh: -13%

What do the screens show for `COc1cc(OC)cc(C(=O)N2CCN(c3ccccc3F)CC2)c1`?
GRP78 ERSR act: -6%; Mito fusion yeast: 5%; TDP-43 yeast inh: inconclusive; AT treatment: 6%; Abeta yeast res: inactive; aSyn yeast inh: 4%

How did O=C(O)c1ccc(Nc2c3ccccc3nc3ccccc23)cc1 do in these assays?
GRP78 ERSR act: 3%; Mito fusion yeast: -4%; TDP-43 yeast inh: 0%; AT treatment: 28µM*; Abeta yeast res: inactive; aSyn yeast inh: -23%

How did O=C1/C(=C/c2ccccc2Cl)SC(=S)N1CCCC(=O)N(CCO)c1ccccc1 do in these assays?
GRP78 ERSR act: -14%; Mito fusion yeast: -16%; TDP-43 yeast inh: 27%; AT treatment: -3%; Abeta yeast res: inactive; aSyn yeast inh: 18µM*

How did Oc1ccc(Br)cc1-c1cc(-c2ccco2)[nH]n1 do in these assays?
GRP78 ERSR act: 1%; Mito fusion yeast: 22%; TDP-43 yeast inh: 13µM*; AT treatment: -1%; Abeta yeast res: inactive; aSyn yeast inh: -22%

How did Cc1ccc(NC(=O)C(=Cc2ccc(C(=O)O)cc2)C(=O)Nc2ccc(C)cc2C)c(C)c1 do in these assays?
GRP78 ERSR act: -13%; Mito fusion yeast: 1%; TDP-43 yeast inh: 6%; AT treatment: 20µM*; Abeta yeast res: inactive; aSyn yeast inh: 15%

What do the screens show for `Cc1ccc2ccc3ccc(C)nc3c2n1`?
GRP78 ERSR act: 3%; Mito fusion yeast: -6%; TDP-43 yeast inh: 4.5µM*; AT treatment: -6%; Abeta yeast res: inactive; aSyn yeast inh: -20%

Results for Cn1c(Sc2nc3ccccc3n2C)nc2ccccc21 ?
GRP78 ERSR act: 0%; Mito fusion yeast: -6%; TDP-43 yeast inh: inconclusive; AT treatment: 20µM*; Abeta yeast res: inactive; aSyn yeast inh: 6%

What do the screens show for `CCC(=O)N[C@@H]1c2ccccc2C2(CCN(Cc3[nH]c4c(Cl)cccc4c3C)CC2)[C@H]1OC`?
GRP78 ERSR act: -1%

How did COc1ccc(N2CCN(c3ncnc4scc(-c5ccc(C)cc5)c34)CC2)cc1 do in these assays?
GRP78 ERSR act: -4%; Mito fusion yeast: -8%; TDP-43 yeast inh: inconclusive; AT treatment: -3%; Abeta yeast res: inactive; aSyn yeast inh: -1%

How did COc1cc(=O)n2c(c1C(=O)NC(C)c1ccco1)CCN(Cc1ccnc3ccccc13)CC2 (configuration not stated) do in these assays?
GRP78 ERSR act: 0%

What do the screens show for `COc1ccc(S(=O)(=O)Nc2noc3ccccc23)cc1`?
GRP78 ERSR act: 0%; Mito fusion yeast: 7%; TDP-43 yeast inh: 11µM*; AT treatment: 32%; Abeta yeast res: inactive; aSyn yeast inh: -4%

How did CCOC(=O)[C@H](CCc1ccccc1)NC(C)C(=O)N1CC2(CC1C(=O)O)SCCS2 (some centres not stated) do in these assays?
GRP78 ERSR act: -4%

What do the screens show for `Cc1oc(-c2ccccc2NC(=O)c2ccccn2)nc1CNC(=O)c1ccc(Oc2ccccc2)o1`?
GRP78 ERSR act: -1%

How did COc1ccc(Cl)cc1NC(=O)c1cc(C)nc2c1c(C)nn2-c1ccccc1 do in these assays?
GRP78 ERSR act: -2%; TDP-43 yeast inh: 7%[9.22 µM]; Abeta yeast res: inactive

Results for COc1ccc([N+](=O)[O-])cc1NC1CCCCC1 ?
GRP78 ERSR act: -4%; Mito fusion yeast: 5%; TDP-43 yeast inh: 20µM*; AT treatment: 7%; Abeta yeast res: inactive; aSyn yeast inh: -20%

What do the screens show for `Cn1c(SCc2ccccc2)nnc1C1CCCN(Cc2cccc3ncccc23)C1` (configuration not stated)?
GRP78 ERSR act: -4%

Results for CC1CN(CC(=O)N2CCN(Cc3nccn3C)CC2)Cc2cc(Cl)ccc2O1 (configuration not stated) ?
GRP78 ERSR act: -3%

What do the screens show for `Cc1ccc(NC(=O)COC(=O)c2ccccc2F)cc1S(=O)(=O)N1CCCCC1`?
GRP78 ERSR act: -4%; Mito fusion yeast: 8%; TDP-43 yeast inh: 15%; AT treatment: -5%; Abeta yeast res: inconclusive; aSyn yeast inh: 0%

Results for CCOC(=O)c1nnc(-c2cccs2)nc1Oc1ccccc1C(=O)OC ?
GRP78 ERSR act: -10%; Mito fusion yeast: -1%; TDP-43 yeast inh: -3%; Abeta yeast res: inactive; aSyn yeast inh: 11%

Results for CN(C)c1cccc(NC(=O)c2cccc3c(-c4ccc(F)c(F)c4)coc23)c1 ?
GRP78 ERSR act: 0%; TDP-43 yeast inh: 14µM*; Abeta yeast res: inactive; aSyn yeast inh: 4%

How did Brc1ccc(Nc2c3c(nc4nncn24)CCC3)cc1 do in these assays?
TDP-43 yeast inh: 13µM*; Abeta yeast res: inactive

What do the screens show for `COc1ccc(-c2ccc(C(=O)Nc3cccc(F)c3)c3occc23)c(C)c1`?
GRP78 ERSR act: -1%; TDP-43 yeast inh: 26%; Abeta yeast res: inactive; aSyn yeast inh: -17%

What do the screens show for `CCC1CCCCN1S(=O)(=O)c1ccc(NC(=O)c2cccs2)cc1` (configuration not stated)?
GRP78 ERSR act: -1%; Mito fusion yeast: 16µM*; TDP-43 yeast inh: -14%; AT treatment: 2%; Abeta yeast res: inactive; aSyn yeast inh: 0%

How did CCOc1ccc2nc(N(Cc3cccnc3)C(=O)c3cccs3)sc2c1 do in these assays?
GRP78 ERSR act: 2%; TDP-43 yeast inh: 14µM*; Abeta yeast res: inactive

How did O=C(COc1ccccc1)Nc1nnc(S(=O)(=O)N2CCCCCC2)s1 do in these assays?
GRP78 ERSR act: -1%; Mito fusion yeast: 3%; TDP-43 yeast inh: 10%; AT treatment: 9%; Abeta yeast res: inactive; aSyn yeast inh: -5%

Screening results from PubChem BioAssay.
